According to PubChem BioAssay (Tox21):
“And” between values parts separate entries of the source, which are not always exact repeats. Equal values may be shown once. Inconclusive results are not listed. A number with no mark means an inactive call. The source made the active and inactive calls. The call rests on the fitted dose curve; in most records, active means well fitted cell-killing curve with a large enough effect in the repeat runs; inconclusive means weak or mixed curves; inactive means flat fitted curve, though single readings scatter.

assay: qHTS assay to identify small molecule antagonists of the estrogen receptor beta (ER-beta) signaling pathway - cell viability counter screen (AID 1259382); conditions: ER-beta-UAS-bla HEK293T viability, CellTiter-Glo luminescence, 16 h; series mostly up to 92.4 µM; activity change, negative = cytotoxicity: at the top concentration; further: nearly all actives have a fitted effect of over 55% in size
From the text: U.S. Tox21 Program National Center for Advancing Translational Sciences [NCATS] NIH Chemical Genomics Center [NCGC] U.S. Environmental Protection Agency [EPA] National Institutes of Environmental Health Sciences [NIEHS] National Toxicology Program [NTP] U.S. Food and Drug Administration [FDA] Tox21 Assay Overview: Estrogen receptor (ER), a nuclear hormone receptor, plays an important role in development, metabolic homeostasis and reproduction. Two subtypes of ER, ER-alpha and ER-beta, have similar expression patterns with some uniqueness in both types. Endocrine disrupting chemicals (EDCs) and their interactions with steroid hormone receptors like ER causes disruption of normal endocrine function. To identify the compounds that inhibit ER signaling, an ER-beta-UAS-bla GripTite cell line (Life Technologies, Madison, WI, USA) containing a beta-lactamase reporter gene under the control of an UAS response element was used to screen Tox21 10K compound library. The cytotoxicity of the Tox21 compound library against the ER-beta-bla cell line was tested in parallel by measuring the cell viability using CellTiter-Glo assay in the same wells.
Tox21 Assay Protocol Summary: ER-beta-UAS-bla HEK293T cells were dispensed at 2,000 cells/4 uL of assay medium containing 2% charcoal stripped FBS per well into black wall/clear-bottom 1536-well plates using a Multidrop Combi (ThermoFisher Scientific, Waltham, MA) dispenser. After the assay plates were incubated at a 37C and 5% CO2 for 6 hr, 23 nL of compounds dissolved in DMSO, positive controls or DMSO only was transferred to the assay plate by a Pintool station (Kalypsys, San Diego, CA), followed by addition of 1 uL (1nM as final concentration) of 17-beta-estradiol (E2) in assay medium using a Flying Reagent Dispenser (FRD, Aurora Discovery, San Diego, CA). The plates were incubated at 37C and 5% CO2 for 16 hr. Then 1 uL of LiveBLAzer B/G FRET substrate was added using a Flying Reagent Dispenser, the plates were incubated at room temperature for 2 hours, and fluorescence intensity was measured by an Envision plate reader (PerkinElmer, Shelton, CT). For cell viability readout that measures cytotoxicity, 4 uL/well of CellTiter-Glo reagent was added into the assay plates using a FRD. After 30 min incubation at room temperature, the luminescence intensity in the plates was measured using a ViewLux (PerkinElmer) plate reader.
On the % scale 0 is the no-effect control and ±100 the full control effect; potency means the concentration at half of the fitted maximal effect.

Row | SMILES | Potency | activity change, negative = cytotoxicity
1 | CC(C)(C)CC(C)(C)c1ccc(O)c(Cc2ccc(Cl)cc2Cl)c1 | 29.8 µM (active) | 
2 | CCCCN(CCCC)C(=O)N(CCCC)CCCC |  | 8.28%
3 | CCCN(CCC)c1c([N+](=O)[O-])cc(C(F)(F)F)c(N)c1[N+](=O)[O-] | 30.5 µM (active) | 
4 | Cc1ccc(-n2nc(C(C)(C)C)cc2NC(=O)Nc2ccc(OCCN3CCOCC3)c3ccccc23)cc1 |  | -10% [at 42.5 µM]
5 | CCOc1nc2cccc(C(=O)OC(C)OC(=O)OC3CCCCC3)c2n1Cc1ccc(-c2ccccc2-c2nn[nH]n2)cc1 (stereo not given) | 19.3 µM (active) | 
6 | CCCCCOc1ccccc1/C(=C\SC)n1ccnc1 | 29.8 µM (active) | 
7 | CCCCCCC[N+](CC)(CC)CCCCc1ccc(Cl)cc1 |  | -22.7% [at 42.5 µM]
8 | CCN1/C(=C/C=C/c2sc3ccccc3[n+]2CC)Sc2ccccc21 | 11.6 µM (active) | 
9 | CCCCN1C(=O)[C@@H]([C@H](O)C2CCCCC2)NC(=O)C12CCN(Cc1ccc(Oc3ccc(C(=O)O)cc3)cc1)CC2 |  | -14.8%
10 | O=CC=C(c1ccccc1)c1ccccc1 | 27.5 µM (active) | 
11 | Cc1cccc(S(=O)(=O)O)c1C |  | 5.86%
12 | COc1cc(/C=C/C(=O)O[C@H]2CC[C@]34C[C@]35CC[C@]3(C)[C@@H]([C@H](C)CCC=C(C)C)CC[C@@]3(C)[C@@H]5CC[C@H]4C2(C)C)ccc1O |  | 6.07% [at 42.5 µM]
13 | NC(=NCCCCCCN=C(N)/N=C(\N)Nc1ccc(Cl)cc1)/N=C(\N)Nc1ccc(Cl)cc1 | 60.6 µM (active) and 48.3 µM (active) and 44.1 µM (active) | 
14 | O=C1c2c(O)ccc(Nc3ccc(CCO)cc3)c2C(=O)c2c([N+](=O)[O-])ccc(O)c21 |  | -23.6%
15 | O=C(OC[C@H]1O[C@@H](OC(=O)c2cc(O)c(O)c(OC(=O)c3cc(O)c(O)c(O)c3)c2)[C@H](OC(=O)c2cc(O)c(O)c(OC(=O)c3cc(O)c(O)c(O)c3)c2)[C@@H](OC(=O)c2cc(O)c(O)c(OC(=O)c3cc(O)c(O)c(O)c3)c2)[C@@H]1OC(=O)c1cc(O)c(O)c(OC(=O)c2cc(O)c(O)c(O)c2)c1)c1cc(O)c(O)c(OC(=O)c2cc(O)c(O)c(O)c2)c1 |  | -6.33% [at 19 µM]
16 | Cc1cc(C2CCCCC2)n(O)c(=O)c1 |  | -11.8% [at 42.5 µM]
17 | Cc1cccc2c1cc1ccc3cccc4ccc2c1c34 |  | -5.75%
18 | CCOC(=O)O[C@]1(C(=O)OCCl)CC[C@H]2[C@@H]3CCC4=CC(=O)C=C[C@]4(C)[C@H]3[C@@H](O)C[C@@]21C |  | -3% [at 42.5 µM]
19 | CSc1ccc(C(=O)c2[nH]c(=O)[nH]c2C)cc1 |  | 0.774% [at 42.5 µM]
20 | O=c1[nH]cnc2nc[nH]c12 |  | 7.19% [at 42.5 µM]

Row | SMILES | Potency | activity change, negative = cytotoxicity
21 | CC(C)(C)C(=O)OCOC(=O)[C@@H]1N2C(=O)[C@@H](NC(=O)[C@H](N)c3ccccc3)[C@H]2SC1(C)C |  | 4.96% [at 42.5 µM]
22 | CC(=O)N1CCN(c2ccc(OC[C@H]3CO[C@](Cn4ccnc4)(c4ccc(Cl)cc4Cl)O3)cc2)CC1 | 30.6 µM (active) | 
23 | CC/C(=C(\c1ccc(O)cc1)c1ccc(OCCN(C)C)cc1)c1ccccc1 | 27.4 µM (active) | 
24 | OCCCCCCCCCCCCBr |  | -22.1%
25 | CCCCCCCC[P+](CCCCCCCC)(CCCCCCCC)CCCCCCCC | 10.8 µM (active) | 
26 | O=C(NOCC1CC1)c1ccc(F)c(F)c1Nc1ccc(I)cc1Cl |  | -14.7% [at 42.5 µM]
27 | CCN(C(=O)N(CC)c1ccccc1)c1ccccc1 |  | -6.14%
28 | CCCCCCCCCCn1cc[n+](CCCCCCCCCC)c1C | 27.3 µM (active) | 
29 | COc1cc(-c2ccc(N=C=O)c(OC)c2)ccc1N=C=O |  | -8.11% [at 42.5 µM]
30 | CCCN(CCC)C(=O)C(CCC(=O)OCCCN1CCN(CCOC(=O)Cc2c(C)n(C(=O)c3ccc(Cl)cc3)c3ccc(OC)cc23)CC1)NC(=O)c1ccccc1 (stereo not given) | 13.3 µM (active) | 
31 | CCOC(=O)O[C@H](C)OC(=O)c1ccc2c(c1)cc(C(=O)NC1CCN(C(C)C)CC1)n2Cc1cc(-c2ccc(Cl)s2)on1 | 22.7 µM (active) | 
32 | CCCCC(CC)CN=C(N)NC(N)=NCCCCCCN=C(N)NC(N)=NCC(CC)CCCC (stereo not given) | 13.3 µM (active) | 
33 | Cn1cc(C(=O)[C@@H]2CCc3nc[nH]c3C2)c2ccccc21 |  | -23.1% [at 42.5 µM]
34 | CCCC1O[C@@H]2C[C@H]3[C@@H]4CCC5=CC(=O)C=C[C@]5(C)[C@H]4[C@@H](O)C[C@]3(C)[C@]2(C(=O)CO)O1 (stereo not given in full) |  | -23.4%
35 | OCc1c[nH]c2ccccc12 |  | -0.751%
36 | Nc1ccc2cc(S(=O)(=O)O)cc(O)c2c1N=Nc1ccccc1C(F)(F)F |  | 6.04%
37 | ON=C1CCCC1 |  | -19.7%
38 | Clc1ccccc1C(c1ccccc1)(c1ccccc1)n1ccnc1 | 15.4 µM (active) | 
39 | COc1cccc(N)c1 |  | -14.2%
40 | CCCCCCCC[N+](CCCCCCCC)(CCCCCCCC)CCCCCCCC | 21.6 µM (active) | 
